High-throughput results (PubChem BioAssay)
Rows were chosen to be rich in hits. Some 6.3% of all compounds tested hit in one or more screens of this group.
A340 absorber: compound absorbs light at 340 nm; compound absorbance at 340 nm, fold over control; fold change at 10 µM; 65,000 tested, under 10 active; AID 708;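 active = at 10 µM dose, initial 340 nm absorbance at least 2 fold that of control wells; inactive = change under 2 fold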;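 note: initial absorbance extrapolated from kinetic A340 decline of NADH oxidation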
PMK inhibit: inhibitors of Streptococcus pneumoniae phosphomevalonate kinase; purified PMK, PK/LDH-coupled NADH absorbance 340 nm; inhibition, % at 10 µM; actives 0.49% (n = 65,000); AID 539;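 active = top-ranked compounds by inhibition in the single 10 µM screen, taking a fixed number of the strongest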;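 note: 0% = full reaction with DMSO carrier and 100% = background rate without enzyme reaction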
DPM-DC inhibit: S. pneumoniae DPM-DC inhibition. purified DPM-DC, PK/LDH coupled NADH fluorescence. calls only at 10 µM. actives 0.49% (n = 65,000). AID 556;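 active = the 320 compounds with the highest percent inhibition in the single-dose primary screen, excluding strongly autofluorescent ones, cut at about 32% in these data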;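 note: kinetic rate of NADH fluorescence loss reporting ADP formed by the decarboxylase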
Autofluor 339: intrinsic fluorescence of library compounds, ex339/em460 – biochemical, MLSMR library, data from DPM-DC assay, artefact control, profiling panel; AID 709; compound autofluorescence, ex339/em460 nm, NADH buffer; stronger effect = higher value; 1 = no-compound wells, NADH background; actives 5.5% (n = 65,000); fluorescence fold increase at 10 µM;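 active = at 10 µM, mean starting fluorescence two-fold or more over control wells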;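 note: signal is the first read of a kinetic run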
NADH enzymes: inhibitors of enzymes used to reach an NAD/NADH endpoint | coupled PK/LDH NADH assays, four targets | IC50, µM (titrated, usually from 10 µM), without a hit: at the top dose inhibition | actives 0.02% (n = 65,000) | AID 774;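 active = single-dose screening hits from any of four coupled enzyme assays that gave an IC50 when retested across doses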;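 note: the DPM-DC format reads NADH fluorescence rather than 340 nm absorbance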
MK inhibit: inhibitors of Streptococcus pneumoniae mevalonate kinase; purified MK, PK/LDH-coupled NADH absorbance 340 nm; inhibition, % at 10 µM; actives 0.48% (n = 65,000);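 active = ranked among the strongest by inhibition in the single 10 µM screen, a fixed top-ranked set picked for dose follow-up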
Starred values were filed as active, the others as inactive; i = inactive; · = no result given; + = active, no number.

SMILES | A340 absorber | PMK inhibit | DPM-DC inhibit | Autofluor 339 | NADH enzymes | MK inhibit
CCN(CC)CCSc1nc(O)c(C(C)C)c(=O)[nH]1 | 1.03 | 25.0* | i | 1.07 | 11.0% | 2.0
CCOc1ccc(-c2nnc(-c3ccncc3)o2)cc1 | 1.04 | 8.0 | + | 2.02* | 20.0% | 14.0
CC(C)Cn1c(N)c(C(=O)COC(=O)C2=COCCO2)c(=O)n(C)c1=O | 1.05 | 0.0 | i | 1.08 | 0.0% | 0.0
CCOC(=O)c1ccc2ncc(C(=O)OCC)c(NCc3ccco3)c2c1 | 1.08 | 10.0 | · | 3.78* | 12.0% | 13.0
Cc1ccc(-c2cc(-c3ccc(C)o3)nc(N)c2C#N)cc1 | 1.01 | 0.0 | · | 3.8* | 6.0% | 12.0
O=C(c1ccco1)N1CCN(Cc2cccc(F)c2)CC1 | 1.01 | 7.0 | i | 1.14 | 5.0% | 8.0
COc1ccc2oc(=O)c(C(=O)N3CCN(C45CC6CC(CC(C6)C4)C5)CC3)cc2c1 | 1.03 | 10.0 | · | 3.74* | 5.0% | 0.0
CCOc1ccc(-n2c(Cc3ccccc3)nnc2SCc2c(C)noc2C)cc1 | 1.01 | 8.0 | i | 0.99 | 3.0% | 0.0
CC1(C)CC(=O)C(C=NCCN2CCN(CCc3ccccc3)CC2)=C(O)C1 | 1.02 | + | i | 1.08 | 3.0% | 1.0
CCN(CC)CCNC(=O)c1sc2nc(-c3ccccc3)cn2c1C | 1.01 | 18.0 | i | 1.07 | 6.0% | 0.0
CCOC(=O)CCc1c(C)nc2cc(-c3ccc(F)cc3)[nH]n2c1=O | 0.99 | 11.0 | i | 1.36 | 4.0% | 8.0
CCNC(=O)NC(=O)COC(=O)c1ccccc1SCC(=O)NC(=O)NCC | 1.05 | 0.0 | · | 2.13* | 12.0% | 23.0
CCOC(=O)c1c(C)nc2ncccn12 | 1.03 | 4.0 | · | 2.11* | 6.0% | 8.0
CCOC(=O)c1ccccc1NS(=O)(=O)c1ccccc1F | 1.01 | 10.0 | i | 1.11 | 4.0% | 3.0
CCN(CCO)C(=O)C12CCC(C)(C(=O)C1)C2(C)C (stereo not given) | 1.03 | 3.0 | i | 1.11 | 3.0% | 6.0
CCC(=O)Nc1ccc(-c2nnc(-c3ccccc3)o2)cc1 | 1.02 | 9.0 | · | 2.36* | 7.0% | 4.0
O=C(CCCNS(=O)(=O)c1cccc2nsnc12)NC1CCCCC1 | 1.03 | 17.0 | i | 1.1 | 7.0% | 4.0
Cc1cccn2c(=O)c3cc(C(=O)N4CCc5ccccc5C4)n(C)c3nc12 | 1.06 | 10.0 | · | 5.02* | 8.0% | 5.0
Oc1cc2ccccc2cc1-c1n[nH]c(=S)o1 | 1.02 | 12.0 | i | 3* | 12.0% | 1.0
Cc1ccc(C2CC(=O)NC3=C2C(=O)CCC3)cc1Br (stereo not given) | 1.02 | 12.0 | i | 1.15 | 4.0% | 1.0
CC(C(=O)NCc1ccccc1)N(CCN1CCOCC1)C(=O)c1snc(C(N)=O)c1N (stereo not given) | 1.03 | 10.0 | i | 2.35* | 13.0% | 4.0
COc1ccc(Cl)cc1NC(=O)CSc1nncn1-c1cccnc1 | 1.01 | 2.0 | i | 1.05 | 1.0% | 0.0
CC(C)CNC(=O)c1cc(-c2ccco2)on1 | 1 | 4.0 | i | 1.12 | 3.0% | 6.0
Cc1ccc(-c2nc(NC(=O)CSc3nnc(C)s3)ns2)cc1 | 1.04 | 7.0 | i | 1.08 | 3.0% | 3.0
O=C(Nc1ccc2nc(-c3cccs3)[nH]c2c1)c1cccs1 | 1.16 | 3.0 | i | 2.35* | 12.0% | 9.0
SMILES | A340 absorber | PMK inhibit | DPM-DC inhibit | Autofluor 339 | NADH enzymes | MK inhibit
Nc1c(C(=O)OCC2CCCO2)c2nc3ccccc3nc2n1C1CCCCC1 (stereo not given) | 1.11 | 14.0 | · | 2.1* | 10.0% | 6.0
Fc1cccc(Cl)c1CSc1nnc(COc2cccc3cccnc23)o1 | 1 | 0.0 | i | 1.13 | 0.0% | 0.0
CCN(CC)c1ccc2cc(-c3nc4ccccc4[nH]3)c(=O)oc2c1 | 0.8 | i | i | 1.09 | 8.0% | 37.0
COC(=O)CC1SC(=O)NC1=Nc1ccccc1 (stereo not given) | 1.01 | 11.0 | + | 1.73 | 39.0% | 7.0
COc1cccc(C(CC(=O)NCc2ccco2)NS(=O)(=O)c2ccc(C)cc2)c1OC (stereo not given) | 1.08 | 0.0 | i | 1.07 | 2.0% | 6.0
O=C(CSc1nc(-c2ccco2)cc(C(F)(F)F)n1)NC1CCCC1 | 1.13 | 10.0 | i | 1.14 | 8.0% | 7.0
O=c1c2ccccc2sn1-c1ccc(S(=O)(=O)N2CCCC2)cc1 | 1.05 | 15.0 | + | 1.2 | 72.0% | 100.0*
COc1ccc(-c2nnn(CCc3nn[nH]n3)n2)cc1OC | 0.98 | 7.0 | i | 1.06 | 1.0% | 0.0
CN1CCN(CCCNC(=O)C2CCN(c3nnc(-n4cccc4)s3)CC2)CC1 | 0.98 | 9.0 | i | 0.99 | 6.0% | 10.0
COc1ccc(-c2cc(C(F)F)n3ncc(C(=O)N4CCN5CCCC5C4)c3n2)cc1 (stereo not given) | 1.13 | 5.0 | · | 3.56* | 9.0% | 13.0
CCOC(=O)c1ccc(NC(=O)N2CCN(Cc3cccc(F)c3)CC2)cc1 | 1 | 7.0 | i | 1 | 2.0% | 2.0
O=C1CCCC2=C1C1(CCCC1)N=C(Nc1nc3ccccc3s1)N2 | 1.04 | 3.0 | i | 2.01* | 6.0% | 3.0
Cn1c(=O)c2cn(Cc3ccc(Cl)cc3)cc2n(C)c1=O | 1.04 | 6.0 | i | 1.06 | 3.0% | 3.0
CCc1c(C)c2ccc(O)c(CN(C)C)c2oc1=O | 1.17 | 0.0 | · | 2.32* | 6.0% | 12.0
Cc1cc2c3nonc3ccc2n1-c1ccccc1 | 1.04 | 6.0 | · | 2.25* | 6.0% | 6.0
Nc1ccc(-c2nc3ccc(-c4nc5ccccc5o4)cc3[nH]2)cc1 | 1.15 | 5.0 | · | 3.68* | 3.0% | 0.0
CCOc1cc2[nH]c(=O)n(CCCCC(=O)NCc3ccco3)c(=O)c2cc1OCC | 0.99 | 5.0 | i | 1.81 | 7.0% | 5.0
O=C(Cc1cccs1)Nc1nnc(-c2ccncc2)s1 | 1.11 | 4.0 | · | 2.21* | 5.0% | 5.0
COc1cccc2c1OC1(C)CC2/C(=C(\C)O)C(=O)N1 (stereo not given) | 1.03 | 6.0 | i | 1.15 | 4.0% | 6.0
CCCn1c(=N)c(C(=O)NCC2CCCO2)cc2c(=O)n3cccc(C)c3nc21 (stereo not given) | 1.02 | 20.0 | · | 3.69* | 17.0% | 13.0
COCCNC(=O)C(c1ccc(C)o1)N(C(=O)c1snc(C(N)=O)c1N)c1cccc(C)c1 (stereo not given) | 1.02 | 16.0 | i | 2.51* | 15.0% | 7.0
CC1CCN(c2c(NCc3ccc(C(=O)N4c5ccccc5CC4C)cc3)c(=O)c2=O)CC1 (stereo not given) | 0.99 | 15.0 | i | 1.03 | 7.0% | 6.0
